Structures can show the parent of a compound that is named as a salt. ± gives the standard deviation of the averaged measurements.
Columns and labels:
Assay in all cases: growth (OD600 after 10 h); higher = more growth (less inhibition)
[1] = system: E. coli TESEC Alr+ wild-type control; conditions: compound 0.1 mM; raw OD600 reference: median of DMSO wells 0.241, cell-free background 0.041
Procedure: (§1)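 TESEC Mtb Alr E. coli, or the Alr+ wild-type control, in 384-well plates with Prestwick library compounds at 0.1 mM and 1% DMSO, across arabinose induction levels of 1E3 to 1E7 nM. Growth is read as OD600 after 10 h at 37 °C in triplicate biological replicates.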

E. coli TESEC Mtb Alr [2] = conditions: compound 0.1 mM
Procedure: as §1

E. coli TESEC Mtb Asd = conditions: compound 0.1 mM
Procedure: (§2)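 TESEC E. coli strains in which the native enzyme is deleted and replaced by arabinose-inducible Mtb Asd, DapB, CysH or TrpD, each grown in its selective medium. Strains were screened against the Prestwick library at 0.1 mM and 1% DMSO in 384-well format at low and high arabinose induction. Growth is read as OD600 after 10 h in triplicate.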

E. coli TESEC Mtb DapB = conditions: compound 0.1 mM
Procedure: as §2

E. coli TESEC Mtb Alr [3] = conditions: compound 0.1 mM; remark: listed apart in the source
Procedure: (§3)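 TESEC Mtb Alr E. coli (ΔaraC ΔtolC ΔentC Δalr ΔdadX, arabinose-inducible Mtb Alr) or the Alr+ wild-type control strain, grown in defined M9-fructose medium without D-alanine in 96-well plates with Prestwick library compounds at 0.1 mM and 1% DMSO. Low Alr induction is 0.1 µM arabinose and high induction is 10 mM arabinose.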

[4] = system: E. coli TESEC Alr+ wild-type control; conditions: compound 0.1 mM; raw OD600 reference: median of DMSO wells 0.49, cell-free background 0.052
Procedure: as §3

[5] = arabinose 1000 nM, raw OD600 reference: median of DMSO wells 0.294, cell-free background 0.041
[6] = arabinose 10000 nM, raw OD600 reference: median of DMSO wells 0.264, cell-free background 0.041
[7] = arabinose 100000 nM, raw OD600 reference: median of DMSO wells 0.201, cell-free background 0.041
[8] = arabinose 1000000 nM, raw OD600 reference: median of DMSO wells 0.193, cell-free background 0.041
[9] = arabinose 10000000 nM, raw OD600 reference: median of DMSO wells 0.146, cell-free background 0.041
[10] = arabinose induction (level): High, raw OD600 reference: median of DMSO wells 0.331, cell-free background 0.041
[11] = arabinose induction (level): Low, raw OD600 reference: median of DMSO wells 0.417, cell-free background 0.041
[12] = arabinose induction (level): High, raw OD600 reference: median of DMSO wells […], cell-free background 0.041
[13] = arabinose induction (level): Low, raw OD600 reference: median of DMSO wells 0.227, cell-free background 0.041
[14] = arabinose 100 nM, raw OD600 reference: median of DMSO wells 0.413, cell-free background 0.052
[15] = arabinose 10000000 nM, raw OD600 reference: median of DMSO wells […], cell-free background 0.052

Structure (SMILES)	growth [1]	growth (E. coli TESEC Mtb Alr [2]; [5])	growth (E. coli TESEC Mtb Alr [2]; [6])	growth (E. coli TESEC Mtb Alr [2]; [7])	growth (E. coli TESEC Mtb Alr [2]; [8])	growth (E. coli TESEC Mtb Alr [2]; [9])	growth (E. coli TESEC Mtb Asd; [10])	growth (E. coli TESEC Mtb Asd; [11])	growth (E. coli TESEC Mtb DapB; [12])	growth (E. coli TESEC Mtb DapB; [13])	growth (E. coli TESEC Mtb Alr [3]; [14])	growth (E. coli TESEC Mtb Alr [3]; [15])	growth [4]
CC(=O)O[C@]1(C(C)=O)CC[C@H]2[C@@H]3C=C(C)C4=CC(=O)CC[C@@H]4[C@H]3CC[C@@]21C [Nomegestrol acetate]	0.1345 ± 0.001	0.127 ± 0.02	0.0606 ± 0.0005	0.124 ± 0.0062	0.061 ± 0.0017	0.0997 ± 0.0051	0.126 ± 0.018	0.104 ± 0.0027	0.144 ± 0.014	0.129 ± 0.0045	0.229 ± 0.082	0.0935 ± 0.015	
CSc1ccc2c(c1)N(CCC1CCCCN1C)c1ccccc1S2 (configuration not stated) [Thioridazine hydrochloride]	0.04013 ± 0.00015	0.0427 ± 0.0046	0.0393 ± 0.00064	0.04037 ± 0.00031	0.03907 ± 0.00012	0.04007 ± 5.8e-05	0.0505 ± 0.0013	0.0523 ± 0.0022	0.04803 ± 0.00029	0.0782 ± 0.052	0.178 ± 0.21	0.05103 ± 0.00015	
COc1ccc(/C=C/C(=O)Nc2ccccc2C(=O)O)cc1OC [Tranilast]	0.171 ± 0.0022	0.245 ± 0.0071	0.27 ± 0.0085	0.134 ± 0.011	0.104 ± 0.002	0.126 ± 0.0016	0.218 ± 0.032	0.279 ± 0.082	0.204 ± 0.035	0.178 ± 0.011	0.308 ± 0.12	0.15 ± 0.012	
COc1ncnc(NS(=O)(=O)c2ccc(N)cc2)c1OC [Sulfadoxine]	0.2282 ± 0.0012	0.28 ± 0.0075	0.251 ± 0.0051	0.192 ± 0.021	0.174 ± 0.007	0.14 ± 0.0077	0.306 ± 0.058	0.382 ± 0.062	0.195 ± 0.0074	0.237 ± 0.0097	0.4331 ± 0.0033	0.306 ± 0.007	
CN1CCN(CC(=O)N2c3ccccc3C(=O)Nc3cccnc32)CC1 [Pirenzepine dihydrochloride]	0.242 ± 0.0032	0.269 ± 0.049	0.268 ± 0.013	0.193 ± 0.0071	0.177 ± 0.0037	0.148 ± 0.0028	0.28 ± 0.051	0.418 ± 0.034	0.19 ± 0.013	0.253 ± 0.038	0.4155 ± 0.0034	0.334 ± 0.019	
Nc1nc(=O)c2c([nH]1)NC[C@@H](CNc1ccc(C(=O)N[C@@H](CCC(=O)O)C(=O)O)cc1)N2C=O [Folinic acid calcium salt]	0.255 ± 0.0064	0.289 ± 0.0096	0.274 ± 0.0059	0.204 ± 0.033	0.211 ± 0.016	0.1379 ± 0.0013	0.307 ± 0.0086	0.391 ± 0.08	0.203 ± 0.012	0.218 ± 0.014	0.397 ± 0.008	0.375 ± 0.019	
Cc1ccc(NC(=O)c2ccc(CN3CCN(C)CC3)cc2)cc1Nc1nccc(-c2cccnc2)n1 [Imatinib]	0.171 ± 0.0085	0.23 ± 0.0032	0.241 ± 0.00089	0.141 ± 0.009	0.119 ± 0.0081	0.161 ± 0.0024	0.185 ± 0.02	0.334 ± 0.063	0.185 ± 0.011	0.217 ± 0.02	0.4192 ± 0.0028	0.241 ± 0.018	
CCCOc1ccccc1-c1nc2[nH]nnc2c(=O)[nH]1 [Zaprinast]	0.205 ± 0.0049	0.229 ± 0.0072	0.257 ± 0.0057	0.162 ± 0.016	0.173 ± 0.0024	0.138 ± 0.0042	0.268 ± 0.029	0.313 ± 0.046	0.191 ± 0.0075	0.199 ± 0.024	0.396 ± 0.0084	0.289 ± 0.0088	
COc1cccc2c1C(=O)c1c(O)c3c(c(O)c1C2=O)C[C@@](O)(C(C)=O)C[C@@H]3O[C@H]1C[C@H](N)[C@H](O)[C@H](C)O1 [Daunorubicin hydrochloride]	0.0457 ± 0.0022	0.0442 ± 0.0008	0.04263 ± 5.8e-05	0.0446 ± 0.001	0.04253 ± 0.00038	0.0433 ± 0.0001	0.058 ± 0.0071	0.0577 ± 0.0054	0.0527 ± 0.0011	0.0519 ± 0.00092	0.0571 ± 0.0011	0.0536 ± 0.00026	
CN1CCc2cccc3c2[C@H]1Cc1ccc(O)c(O)c1-3 [R(-) Apomorphine hydrochloride hemihydrate]	0.0618 ± 0.002	0.292 ± 0.0093	0.254 ± 0.0078	0.181 ± 0.019	0.0652 ± 0.0022	0.14 ± 0.0033	0.152 ± 0.027	0.147 ± 0.066	0.16 ± 0.0062	0.174 ± 0.021	0.407 ± 0.0077	0.199 ± 0.11	
CCCCC(=O)O[C@H]1CC[C@H]2[C@@H]3CCc4cc(O)ccc4[C@H]3CC[C@]12C [Estradiol Valerate]	0.252 ± 0.004	0.307 ± 0.0067	0.285 ± 0.0065	0.215 ± 0.016	0.221 ± 0.021	0.13 ± 0.0034	0.404 ± 0.031	0.396 ± 0.048	0.193 ± 0.0052	0.207 ± 0.0061	0.436 ± 0.018	0.38 ± 0.0047	
OC(CCN1CCCC1)(c1ccccc1)C1CCCCC1 (configuration not stated) [Procyclidine hydrochloride]	0.206 ± 0.018	0.297 ± 0.018	0.266 ± 0.0065	0.194 ± 0.011	0.163 ± 0.0092	0.148 ± 0.0059	0.314 ± 0.14	0.473 ± 0.055	0.177 ± 0.026	0.245 ± 0.033	0.412 ± 0.009	0.317 ± 0.0092	
CCOc1ccc(Cc2nccc3cc(OCC)c(OCC)cc23)cc1OCC [Ethaverine hydrochloride]	0.0471 ± 0.00059	0.0509 ± 0.0018	0.0528 ± 0.018	0.0664 ± 0.025	0.0659 ± 0.033	0.0686 ± 0.015	0.228 ± 0.0076	0.1635 ± 0.0016	0.156 ± 0.0076	0.165 ± 0.017	0.403 ± 0.0076	0.0633 ± 0.0024	
O=C(O)Cc1cc(I)c(Oc2ccc(O)c(I)c2)c(I)c1 [Tiratricol, 3,3',5-triiodothyroacetic acid]	0.0409 ± 0.00083	0.0428 ± 0.0019	0.04123 ± 0.00021	0.0442 ± 0.0023	0.0408 ± 0.00017	0.0558 ± 0.002	0.057 ± 0.0056	0.06 ± 0.0072	0.0676 ± 0.0044	0.108 ± 0.09	0.167 ± 0.087	0.05437 ± 0.00015	
Clc1ccc(C(Cn2ccnc2)OCc2c(Cl)cccc2Cl)c(Cl)c1 (configuration not stated) [Isoconazole]	0.0482 ± 0.00036	0.0445 ± 0.0043	0.247 ± 0.037	0.0465 ± 0.0023	0.105 ± 0.12	0.0545 ± 0.0038	0.152 ± 0.079	0.0562 ± 0.006	0.0672 ± 0.015	0.0666 ± 0.02	0.0651 ± 0.02	0.104 ± 0.075	
CN1CCCN(C(c2ccccc2)c2ccc(Cl)cc2)CC1 (configuration not stated) [Homochlorcyclizine dihydrochloride]	0.189 ± 0.0068	0.137 ± 0.082	0.169 ± 0.0051	0.09 ± 0.04	0.0532 ± 0.00092	0.0545 ± 0.00056	0.123 ± 0.011	0.152 ± 0.015			0.413 ± 0.0053	0.118 ± 0.018	0.498 ± 0.047
NC[C@@H]1O[C@H](O[C@H]2[C@@H](O)[C@H](O[C@@H]3[C@@H](O)[C@H](N)C[C@H](N)[C@H]3O[C@H]3O[C@H](CO)[C@@H](O)[C@H](O)[C@H]3N)O[C@@H]2CO)[C@H](N)[C@@H](O)[C@@H]1O [Paromomycin sulfate]	0.251 ± 0.0064	0.327 ± 0.0078	0.275 ± 0.0073	0.19 ± 0.0041	0.19 ± 0.013	0.163 ± 0.0039	0.496 ± 0.0058	0.447 ± 0.027			0.405 ± 0.014	0.333 ± 0.0043	0.535 ± 0.089
